Measured values taken from PubChem BioAssay AID2113 (National Center for Advancing Translational Sciences (NCATS), 2009).
Records with an inconclusive call do not appear. Entries that show only a call come without a potency. Activity calls are given as the source filed them. Calls follow the shape of the dose curve; as a rule, active = well fitted curve in either direction with a large enough effect; inconclusive = small, poorly fitted or top-dose-only effect; inactive = no such curve, though single readings can be large or run the other way.

molecular target: Lysosomal alpha-glucosidase (Homo sapiens) (UniProt P10253); test: Confirmation of Inhibitors and Activators of Human alpha-Glucosidase From Spleen Homogenate; settings: alpha-glucosidase enzyme activity; series mostly up to 60.5 µM;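 as to potency: fluorescence of 4-methylumbelliferone released from a fluorogenic glucopyranoside substrate at pH 5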
Procedure, shortened: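 Fluorogenic assay using human spleen homogenate (1 ug) as enzyme source with 1 mM 4-methylumbelliferyl-alpha-D-glucopyranoside, pH 5.0 citrate buffer, 40 min at 37 C. 4-MU read (Ex 365/Em 440) after NaOH/glycine stop; AC50 from Hill fits.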
Potency is read from the fitted curve at half-maximal effect.

| Compound | Potency |
| --- | --- |
| COC(=O)c1ccc(CSc2cc(C)c3cccc(C)c3n2)o1 | inactive |
| CCc1sc(-c2cc3ccc(O)cc3oc2=O)nc1-c1cc(C)ccc1C | inactive |
| C=CCSc1nc(-c2ccc3c(c2)OCO3)cc(C(F)(F)F)c1C#N | inactive |
| C(=C/c1ccc2ccccc2n1)/c1ccc2c(c1)OCO2 | inactive |
| COc1ccc(/C=C/c2nnc(NC(=O)CSc3ccccc3)s2)cc1 | inactive |
| O=c1[nH]c2ccccc2nc1/C=C/c1ccc2c(c1)OCO2 | inactive |
| CC(=O)c1ccc(N2CCN(S(=O)(=O)c3ccc4c(c3)n(C)c(=O)n4C)CC2)cc1 | inactive |
| O=C(CCc1cccc(S(=O)(=O)N2CCOCC2)c1)NN=C1c2ccccc2-c2ccccc21 | inactive |
| CCCCN1C[C@H](O)[C@@H](O)[C@H](O)[C@H]1CO | inactive |
| C(=C\c1nccc2c1[nH]c1ccccc12)/c1ccc2c(c1)OCO2 | inactive |
| O=C(O)Cc1sc(-c2cc3ccccc3oc2=O)nc1-c1ccc(-c2ccccc2)cc1 | inactive |
| O=S(=O)(c1ccccc1)N1CCN(c2ccccc2)CC1 | inactive |
| CCCN1CNc2c(c(=O)[nH]c(=S)n2CCc2cccc(C)c2C)C1 | 12.6 µM (active) |
| COc1ccc(/C=C/c2nnc(NC(=O)COc3ccc(Cl)cc3)s2)cc1 | inactive |
| C/C=C1\COC(C(=O)NCCN2CCOCC2)(C(F)(F)F)C=C1C=C1CCCCC1 (stereo not drawn) | inactive |
| N#Cc1c(-c2cccs2)cc(-c2cccnc2)nc1N | inactive |
| O=S(=O)(c1ccccc1F)N1CCOCC1 | inactive |
| CC(=O)c1ccc(N2CCN(S(=O)(=O)c3ccc4c(c3)CCC(=O)N4)CC2)cc1 | inactive |
